The values below come from PubChem BioAssay AID1159506 (National Center for Advancing Translational Sciences (NCATS), 2015).

Whole data set: some 59,000 sequences, median the read-out near -0.00055, cut for the lowest 2% near -2. This excerpt belongs to a sample that is enriched for the lowest values.

The nature of the assay: Identification of proteins required for the processing of the EWS-FLI1 nascent transcript.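 Further: robust z of luciferase light less the median z of siRNAs with the same seed.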 The settings on record: TC32 Ewing sarcoma NR0B1-luc vs CMV-luc (EWS-FLI1 target promoter against control promoter), 48 h; screened at 20 nM (by protocol). In a few lines:
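Readout: OneGlo luminescence, 48 h post-transfection, TC32-NR0B1-luc vs TC32-CMV-luc in parallel. siRNA 20 nM final, RNAiMax lipid, 600 cells/well; z-score-MAD transformed, then seed-adjusted.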
In turn, AUUCUCACCAUAAAGAGCA against LOC729722 registered a seed-corrected z-score of -2.33. In turn, UUCGGUUCAUGACAAAUAC against SLC35F5 had a seed-corrected z-score of 0.354. For the sequence UUAUGGAAUGUCGUUUUCC against FAM228A, the seed-corrected z-score came out at 0.0891. Under AAACACGUAGGGCACAUUC against SNU13 stands -5.96. As to ACAGCUAACAUGGACACUC against SHTN1, the seed-corrected z-score was found to be 0.393.

Sequence UUACUGACGACAUCAUUCC against PRPF40A gave a seed-corrected z-score of -0.273. With GCCGCGUACUUGUUGUUGC against IGLL1, the seed-corrected z-score was 0.951. For UAUGGAGAGAGAAUAACUG against SDHC, the seed-corrected z-score is 0.151. In the case of AAUUCCAAAACCAAUGUGC against MS4A12, the seed-corrected z-score was 0.147. UUAGCUGCAUCCUUGCUGG against CELSR3: the seed-corrected z-score is -2.13.

As to UUCCAUAAAGAGUUCUGCC against ZNF280C, the seed-corrected z-score is 0.576. Under UUACUUAGAGGAGAUACCA against IGFBP7 stands -0.294. In turn, UCAGAAGUAACAGCAGAUC against FANCG had a seed-corrected z-score of 0.307. In the case of UCCUGCUACAUUUACAUCG against FERMT1 it was -3.31. The sequence UGUAUUCCAACCUACAAAC against HGSNAT registered a seed-corrected z-score of -0.666. The sequence UCGGUUGUAUAUGUCAUCC against KIAA0100 displayed a seed-corrected z-score of 0.141. For UUUCGGUUCCUUGAAACCA against DBNL, the seed-corrected z-score was -0.0899. In the case of UUGGUUAACUGGUCAAUCC against SLC40A1 it was -0.655; in that of AUCGUAGUCAGUGUAUCUG against PPARGC1B, -0.163. Under AAAGACUCCAUAUAGACGG against ROR1 stands -0.522.

The sequence UCAUGUAUAAACAGUCGCC against ALDH7A1 returned a seed-corrected z-score of 0.368. In the case of UUUGCAGUCGCAAUAGUCA against PRKCSH it was -0.0915; in that of UAUUGAUCUGCCGAGGAGC against CYFIP1, -0.5.

For the sequence UUGGGAGUGAAAACAGAGG against OR8B2, the seed-corrected z-score is -3.41. As for UCUGUCUAAAUAACUUAUU against NAT8L, the seed-corrected z-score was -0.913. Under UUGUGGUUCUCGGAUACGC against CDH15 stands -0.955. Under UUCCUUGGGCCCUAUAUGU against FAM168A stands -0.129.

As for UACAAGUCAAGCUCUCACA against LOC727799, the seed-corrected z-score came out at -0.236. In the case of UGUUGUAGAAGGUAAACCC against CLRN3, the seed-corrected z-score is -2.64. The sequence UACUCGCUCACCACAAAGG against SRSF4 returned a seed-corrected z-score of -0.234. Under UUCAUACUCAGGCAUAUCC against SEC23A stands -0.651; under AAGAGCAGUAUAGCCCUUG against FAM219B, -2.73. UUAGUAUUUGGUAUUCAGA against FCGR1A yielded a seed-corrected z-score of -0.211. In the case of UGAAAUACGGAUGACAUUC against AKR1C3, the seed-corrected z-score was -1.21. Under AUCGAAAUAAGUCAGAUAG against NAA25 stands 0.893; under UUGACUACCAGGAAAGGCU against KRT86, -0.062; under UUCCAAGACAGAAAUGAGG against DNHD1, 0.456. Consider UUUGCUCUCAUUCUCCGCA against SF3B5, for which the seed-corrected z-score is -3.03.

In turn, UUCUCGAUUAAGAAGUUUC against C18orf21 registered a seed-corrected z-score of 0.33. Under AAUCUUCUUGUCCUGACUC against PHPT1 stands -0.987. In the case of UCAUCUAAAAUCUCGGUAG against POLE, the seed-corrected z-score was -2.51. Regarding UCGUUGAUCACAAUUAGCU against ADAM11, the seed-corrected z-score stood at 0.436. In the case of UUACUAGUAAUGGACCCGC against YTHDF2 it was 1.05; in that of UGACGUACCUAUCCACUGC against MC5R, -0.731; in that of UACGGUAUGACUUUCGUUG against RPL23, -2.37. AUACGUAUCCCGGACGCAG against SLC25A47 returned a seed-corrected z-score of 2.25. UUCCUUCCAGCUGUAGGCC against CHRM1: the seed-corrected z-score is -2.17. Sequence AAAGGUGCAGAAGUUCUGU against LOC646484 came in with a seed-corrected z-score of -1.37. Consider UUCUGGAUAACAAAGUCAC against PCDH1, for which the seed-corrected z-score amounted to 0.112. As to UAGUUGCCUAAUUACACUG against MYO3A, the seed-corrected z-score was -2.22. Under UACGAAUCAAACCAAGAUC against RASGRP3 stands -0.4; under UACUGAGGACCUUUCGUUC against SPATA21, -0.926; under UCCAGUACCUUUUCCUUGG against LOC199882, 0.35. Turning to AGAGAUCCCGUGUAUGACC against SLC30A2, the seed-corrected z-score is -0.311. In turn, UAUGCAGUCUGGGUAACCC against C10orf11 registered a seed-corrected z-score of 0.746.

The sequence UCCGUAUCCAGCUCGUCCU against NXNL1 registered a seed-corrected z-score of -1.17.

Consider AUCGCAAUAAUUUCAUCUG against NOL8, for which the seed-corrected z-score is -0.121. In the case of UCUGCUUUCUGUACCCGAC against GATA3-AS1 it was -2.32; in that of UGUGAGAUCAGGAAUUGAC against TMEM65, -0.934.

In the case of UUUGAGUCCUCAUGGGUGG against GTF3C4, the seed-corrected z-score was determined as 1.63. Take ACUGGAUUAACAUCAUCUG against SDHAF4: the seed-corrected z-score is -0.445.

In turn, UAAUCUUCAUACGCAGUGC against HNRNPR showed a seed-corrected z-score of 0.713. Under UAUGGAAUAAGUUGCUCGA against MED30 stands -0.0259; under UGACGUACAGCAUUGACAG against PHLPP2, 0.366; under UCACUUAGCAUGGGUAUUG against TMOD4, -0.648. For AUGGGAGUCACAACAGUGU against OR10A5, the seed-corrected z-score was -9.99. In the case of AAGAUAAUAAAAACGUAGG against SLC2A14 it was 0.0262; in that of UUCUUGCCUAGACAGCACC against JAK1, 0.139.

For the sequence UUGCGAAUGAGGUUGUAGG against PIK3C2B, the seed-corrected z-score was found to be -0.721.

Sequence UUGAACUCAGCGAUCAUCU against TNNC2 displayed a seed-corrected z-score of -0.279. UCAUAGGUCACAAAGGUGC against KIF9 showed a seed-corrected z-score of 0.0712. In turn, AUCUGUACAAAUCUCUUUG against ZNF140 gave a seed-corrected z-score of -0.593. Under AAACGUACAUGAUGGGAGC against GPR155 stands -0.807; under ACAGGUGCAAACAAAGAGC against TMEM167B, -2.18. Take GACGGCAUCAAUCAGGUCC against PYCR1: the seed-corrected z-score is 0.0435. As for UUACACUCAAGAAGAUUUC against GPR141, the seed-corrected z-score worked out at -0.389. AAUAGAACAAGGACAGGAC against SAYSD1 came in with a seed-corrected z-score of -1.61. Under AUAUGUUUACUACCGGUGC against CYP4Z1 stands -0.0519.

In turn, UGUGCGACUGGAGAAUGCG against KRT81 gave a seed-corrected z-score of -0.00183.

In the case of ACAGUUUCGAAGGCGAAUG against ABCB9, the seed-corrected z-score came to -1.83. Under UUCUUAUCAGCAGCUAGUC against CKAP5 stands -2.74. In the case of UCUUGUCUACUAUCACUGC against PRR13 it was 1.15; in that of UUCUUGUUCACUCUAAUUU against NFIC, 0.384. Under UCUUGUUCCACCACGUCUC against GRID2 stands 0.102; under UUUCACUCAACCAUCAUUG against HOPX, -0.598.

The sequence AAAGAGGUACUCACAGGGC against LGR6 had a seed-corrected z-score of -0.878. Under UAUAGGUAAGGAUUUCUGC against KRTAP9-2 stands -0.397.

UGUGCGAGAACAUUCCUGC against HIP1R displayed a seed-corrected z-score of 0.0278. The sequence UACCCGGAAAAGUAAAUCC against ROBO2 came in with a seed-corrected z-score of 0.288.

In turn, UGAUAUAUAAGGCCCGGAC against RPL10A showed a seed-corrected z-score of -3.19. In turn, AAUGGUAAACUUGAUUUCA against TP53I11 gave a seed-corrected z-score of 0.091. On to UAGGCGACGCCCUUUUUCU against H3.X, for which the seed-corrected z-score is -0.0707.

As to UGCUAUAUCUAGAUGUUCC against RMDN2, the seed-corrected z-score was -0.178. UGUUGUAGCACUCCAACGC against PRKDC: the seed-corrected z-score was -4.34. In turn, UCACGAACAUGUUGCAAGG against KRIT1 showed a seed-corrected z-score of -0.0242. Under UCCUUGACGACAACUUUCC against LOC642677 stands -1.2; under AAAGUUGCUACAGCUGUCA against SH3BP5, -2.12. In the case of UCUCUUCAGAGCGUGCACC against ANKRD54 it was -0.161; in that of UUUCUGCUUGUAUCUGCCC against C1QC, -2; in that of UUCCUGCUUGCCUCUAUGG against USP17L9P, -0.281. In the case of UGAGUGCUUACUGGUUUGC against C9orf47 it was -3.58. As to UUGACAGUUUCCAUCAGGC against PLIN3, the seed-corrected z-score turned out to be 0.105. Under AUACUGAAAAUAGUACAUG against KMT5A stands 0.332; under UCCAGUAGUAGUCUUCCAG against MAF, -2.92; under UGAAUCAAAUGAUCUGACC against RAB9A, 0.786. Sequence UUCAGUUCGUAAUCUCUCU against FLOT1 yielded a seed-corrected z-score of 0.706. In the case of UGCUUCAACAAAUCGGGCC against C7orf57 it was -2.05; in that of UUGGUCAUAGAGGUCGUCC against LSR, -1.71. In the case of UAACUUACUGAGAAUCGGC against LCP2 it was -1.05; in that of UUCAGAGUAAUGUCGACAU against RPL9, -0.525. Under AGCAUCUUGACAUUCAUCU against MYL4 stands -0.225. As for AAGUGGUCAAAAUCCGCUC against LOC728613, the seed-corrected z-score is -1.66. Sequence AAGUUCAUAAGAUUCCAUG against MGP had a seed-corrected z-score of 0.212. In turn, UCAUGGGACGGCAUAACUG against SPDYE3 displayed a seed-corrected z-score of -0.601.

Sequence UUCUGGAGUAGCAAGCUAC against POLR2D came in with a seed-corrected z-score of -2.24. Sequence UAGUAGCAUAGUUCAGUGG against OR51T1 registered a seed-corrected z-score of 0.179. In the case of UCUGUUUCCAUUGCGUUCU against FLJ41278 it was -0.527; in that of UUCGUGCUGGGUUAUCUCG against COL24A1, 0.737; in that of UCCAGGUUUAUAUAGGUUG against MT1X, -7.89. For UUCGCUUAACAUGCUCUCC against SKIL, the seed-corrected z-score amounted to -1.15. Under UGCUUUAUUAUUAAUGGAC against PABPC3 stands -0.79; under UAAGAUUGGAGAGAUUGCC against SLC10A4, 0.287. In the case of UACACGUACGGGAUAUUUG against HTR3A it was -0.067; in that of UCGAUGAACAACCAUAUGC against PRKAA2, 0.499. Regarding UUUGUUGGGUCUAAGAUUG against RAB23, the seed-corrected z-score was -0.849. In the case of UAUACUUCCCAAGAAGUCC against FAM217B it was 0.596. With AAGGCAUCCAAGAAGCUCC against KCNK6, the seed-corrected z-score was found to be 0.0975. For the sequence UUCCUUAGAAACUGCAUAC against JMY, the seed-corrected z-score turned out to be -0.827.

Regarding UUCUGCCCAAGUACAAUGG against C16orf52, the seed-corrected z-score is -2.07. The sequence UAGUAUGCGGUGGUGAUGG against RAB3A returned a seed-corrected z-score of -0.77. Under UACAGGGUCAGGGAGAGGU against PTPN6 stands -2.18; under UACUCUCACAGCUUGCACC against KCTD18, -0.258.

UGUCAUAACAGCUCCGCGA against ELK1P1 gave a seed-corrected z-score of -0.141.
